Test results reported in PubChem BioAssay (NCATS).
Records with an inconclusive call do not appear. Calls of active or inactive are those of the source. Calls follow the shape of the dose curve; as a rule, active = well fitted cell-killing curve with a large enough effect; inconclusive = small, poorly fitted or top-dose-only effect, or effect the other way; inactive = no such curve, though single readings can be large or run the other way.

experiment: Viability qHTS for spleen associated tyrosine kinase inhibitor (SYKi) drug resistant MV4-11 cells (AID 1963824); conditions: SYKi-resistant MV4-11 viability, CellTiter-Glo, 72 h; series mostly up to 45 µM; viability, % of control: at the top concentration; also: nearly all actives have a fitted effect of over 35% in size
Outline: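 CellTiter-Glo luminescence, read 10 min after reagent addition, reports viability after a 72 hr compound exposure. Cells are an MV4-11 line made resistant to SYK inhibition, seeded at 500 per well onto compound-containing plates.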
Potency is read from the fitted curve at half-maximal effect.

SMILES	Potency	viability, % of control
O=C1[C@H](Cc2ccc(O)cc2)N2C(=O)CCN(C(=O)NCc3ccccc3)[C@H]2CN1Cc1cccc2ccccc12	1.48 µM (active)	
O=C(CC1CC(c2ccc(F)cc2F)=NO1)N1CCOCC1 (stereo not given)		76.3% (inactive)
COc1cc2c(cc1OC)[C@@H]1CC(=O)[C@@H](CC(C)C)CN1CC2		62% (inactive)
CC[C@H](C(=O)Nc1ccccc1N1CCCC1)c1ccccc1	23.1 µM (active)	
O=c1[nH]c2cccc(N3CCN(Cc4ccc(-c5ccccc5)cc4)CC3)c2o1	20.6 µM (active)	
O=C1CCc2cc(S(=O)(=O)Nc3cccc(Cl)c3)ccc2N1	16.4 µM (active)	
C[C@@H]1O[C@@H](O[C@H]2[C@H](O)[C@@H](C(=O)O)O[C@@H](O[C@H]3CC[C@@]4(C)C(CC[C@]5(C)C4CC=C4C6CC(C)(C)CC[C@]6(C(=O)O)CC[C@]45C)C3(C)C)[C@@H]2O[C@@H]2OC[C@@H](O)[C@H](O)[C@H]2O)[C@H](O)[C@H](O)[C@H]1O (stereo not given in full)		92.4% [at 9.25 µM] (inactive)
CCOc1ccc(S(=O)(=O)N2CCCCCC2)c2ccccc12	20.6 µM (active)	
CO[C@@H]1[C@@H](O[C@H]2O[C@@H](C)[C@H](O[C@@H]3C[C@](C)(O)[C@H](O)[C@@H](C)O3)[C@@H](N(C)C)[C@@H]2O)[C@@H](CC=O)C[C@@H](C)[C@@H](O[C@H]2CC[C@H](N(C)C)[C@H](C)O2)/C=C/C=C/C[C@@H](C)OC(=O)C[C@H]1O	10.3 µM (active)	
O=S(=O)(Nc1ccc(C(O)(C(F)(F)F)C(F)(F)F)cc1)c1cccs1	16.4 µM (active)	
